Experimental data taken from PubChem BioAssay (NCATS).
Several values for one entry are separate records, joined by “and”; a condition that tells them apart may be missing. Equal values may be shown once. Inconclusive results are not listed. Activity calls are given as the source filed them. Unless noted, calls come from the whole dose curve; as a rule, active = well fitted curve in the direction sought with a large enough effect; inconclusive = small, poorly fitted or top-dose-only effect, or another doubt; inactive = no such curve, though single readings can be large; an effect the other way counts as inactive or inconclusive.

Assays:
[1] = Cellular Toxicity (caspase-3) SHSY5Y (AID 657)
How it was run: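 Cells plated and incubated 5 h at 37 °C, dosed over a concentration range, incubated 16 h, then given Caspase-Glo 3/7 reagent for 1 h at room temperature before luminescence reading. Staurosporine (10 uM) defined full stimulation.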

[2] = Cellular Toxicity (caspase-3) H-4-II-E (AID 663); conditions: Potency: caspase-3 activation;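 note: cells exposed to compound for 16 hr before readout; 0% = DMSO basal and 100% = 100 µM tamoxifen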
How it was run: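 H-4-II-E rat hepatoma, 1500 cells/well, 5 hr settle at 37 °C; compound 16 hr, 37 °C, complete medium; Caspase-Glo 3/7, 20 min RT; luminescence. DMSO = 0%, 100 uM tamoxifen = 100%; Hill-equation AC50.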

[3] = MultiTox-Fluor Cytotoxicity Assay - LYMP1-001 - Dead Cells (AID 946);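 note: 0% = DMSO and 100% = tetraoctylammonium bromide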
How it was run: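 AC50 from Hill fit of concentration-response; data normalized to DMSO (basal) and 15 uM tetraoctylammonium bromide (100%). LYMP1-001 lymphoblastoid cells, 2500/well, 16 hr compound at 37 C; dead-cell protease fluorescence, Ex/Em 485/520.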

[4] = MultiTox-Fluor Cytotoxicity Assay - LYMP1-002 - Dead Cells (AID 960);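 note: 0% = DMSO and 100% = tetraoctylammonium bromide; nearly all actives have a fitted effect of over 60% in size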
How it was run: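 Dead-cell fluorescence (Ex/Em 485/520) after 16 h compound exposure at 37 C of LYMP1-002 lymphoblastoid cells in complete medium; AC50 by Hill equation, with data scaled between DMSO and 15 uM tetraoctylammonium bromide.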

[5] = MultiTox-Fluor Cytotoxicity Assay - LYMP1-003 - Live Cells (AID 962);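 note: 0% = DMSO only and full loss = 92 µM tetraoctylammonium bromide; cytotoxic hits lower the live-cell protease signal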
How it was run: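 Live-cell protease activity (GF-AFC substrate, 405/510 nm, 60 min at room temperature) after 16 h, 37 C compound exposure of human lymphoblastoid LYMP1-003 cells; concentration-response fitted to the Hill equation for AC50.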

[6] = Cell Viability - LYMP1-003 - Assay at 24 hr (AID 963);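 note: plate controls were DMSO only for no effect and tetraoctylammonium bromide positive control for full effect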
How it was run: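 Concentration-response qHTS: ATP loss measured by CellTiter-Glo luminescence after 24 h compound exposure at 37 C. Cells were LYMP1-003 human lymphoblastoid, 2500 per well. AC50 derived via standard Hill equation modeling.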

[7] = Cell Viability - LYMP1-003 - Assay at 40 hr (AID 964); note: % is set by controls: 0 for no effect and ±100 for the full control effect; nearly all actives have a fitted effect of over 60% in size
How it was run: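 Viability is taken as cellular ATP, read by CellTiter-Glo luminescence after 40 h of compound exposure at 37 C. Cells: human lymphoblastoid line LYMP1-003 at 2500/well; AC50 values derived by Hill-equation fitting of concentration-response data.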

[8] = Cell Viability - LYMP2-011 (AID 969);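 note: 0% = DMSO only and full inhibition = 92 µM tetraoctylammonium bromide; nearly all actives have a fitted effect of over 60% in size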
How it was run: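 Cytotoxicity qHTS with ATP content as read-out: lymphoblastoid cells (2500/well) exposed to compound for 24 h at 37 C, then luciferase luminescence measured. Concentration-response data fitted with the standard Hill equation to give AC50.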

[9] = Cell Viability - LYMP2-021 (AID 974); note: % is set by controls: 0 for no effect and ±100 for the full control effect; nearly all actives have a fitted effect of over 55% in size
How it was run: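 AC50 values come from Hill-equation fits to CellTiter-Glo luminescence (ATP content), read after 24 hour compound exposure at 37 C of 2500 LYMP2-021 lymphoblastoid cells/well; tetraoctylammonium bromide as positive control.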

[10] = Cell Viability - LYMP2-023 (AID 975);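 note: cellular ATP measured by luciferase luminescence as viability proxy; plate controls were DMSO only for no effect and 92 µM tetraoctylammonium bromide control for full effect; nearly all actives have a fitted effect of over 55% in size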
How it was run: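 Intracellular ATP, read by CellTiter-Glo luminescence, reports viability after 24 hr compound exposure at 37 C. 2500 lymphoblastoid cells/well (LYMP2-023) seeded 5 hr beforehand; Hill fits give AC50; positive control tetraoctylammonium bromide.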

[11] = Cell Viability - LYMP2-010 (AID 981); note: % is set by controls: 0 for no effect and ±100 for the full control effect; nearly all actives have a fitted effect of over 55% in size
How it was run: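 CellTiter-Glo ATP luminescence measured cytotoxicity after 24 h compound exposure at 37 C. LYMP2-010 cells were seeded at 2500/well, with tetraoctylammonium bromide as control; concentration-response curves gave AC50 values by the Hill equation.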

[12] = Cell Viability - LYMP2-014 (AID 983);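 note: plate controls were DMSO only for no effect and 92 µM tetraoctylammonium bromide for full effect; nearly all actives have a fitted effect of over 50% in size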
How it was run: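 Intracellular ATP loss, read by luciferase luminescence, measures acute cytotoxicity after 24 h compound exposure of lymphoblastoid LYMP2-014 cells (2500/well, 37 C). Concentration-response data fitted to the Hill equation for AC50.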

[13] = Cell Viability - LYMP2-016 (AID 984); note: % is set by controls: 0 for no effect and ±100 for the full control effect; nearly all actives have a fitted effect of over 55% in size
How it was run: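 Acute toxicity in a Coriell human lymphoblastoid line is scored as loss of intracellular ATP over 24 h of treatment in complete medium. CellTiter-Glo signal is fitted across concentrations with the Hill equation to give AC50.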

[14] = Cell Viability - LYMP2-018 (AID 985);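 note: plate controls were DMSO only for no effect and tetraoctylammonium bromide at 92 µM for full effect; nearly all actives have a fitted effect of over 50% in size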
How it was run: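 Viability read as CellTiter-Glo luminescence (cellular ATP) after 24 hr compound exposure at 37 C of 2500 LYMP2-018 lymphoblastoid cells/well, pre-plated 5 hr. Hill-equation modelling gave AC50.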

[15] = qHTS assay for small molecule activators of the p53 signaling pathway (AID 651743; active = well fitted activation curve with a large enough effect in the signal ratio, not every such curve was filed as active; the % refers to the signal ratio; note: % of control where 0% means no effect); conditions: HCT-116 p53RE-bla, beta-lactamase FRET ratio, 16 h; activation: hits give high values
How it was run: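 Following 16 hours of compound exposure at 37 C, HCT-116 cells bearing the p53RE-bla reporter were loaded with LiveBLAzer B/G FRET substrate for 2 hours at room temperature and fluorescence intensity was recorded.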

[16] = qHTS assay for small molecule disruptors of the mitochondrial membrane potential - 1 hr assay (AID 651754; calls by dose curve; note: nearly all actives have a fitted effect of over 35% in size; note: potency is the fitted concentration of half-maximal effect)
How it was run: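 Mitochondrial potential in living HepG2 cells after 1 hr compound treatment at 37C was read with Mito-MPS dye added for a further 30 min. Red aggregate and green monomer fluorescence were measured; loss of potential leaves dye as cytoplasmic monomers.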

[17] = Cellular Toxicity (caspase-3) HUV-EC-C (AID 656);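 note: 0% = DMSO basal and 100% = 100 µM tamoxifen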
How it was run: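 Read-out: luminescence proportional to caspase 3/7 activity, measured 20 min after adding Caspase-Glo 3/7 reagent. Cells (HUV-EC-C) had received compound for 16 hr at 37°C. Increases relative to DMSO and 100 uM tamoxifen gave concentration-response AC50 values.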

[18] = Cell Viability - LYMP1-002 - Assay at 16 hr (AID 948);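 note: 0% = DMSO alone and full effect = 92 µM tetraoctylammonium bromide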
How it was run: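 Acute cytotoxicity is scored as a concentration-dependent fall in intracellular ATP in a human lymphoblastoid line (LYMP1-002) after 16 hr compound exposure at 37 C, measured by luciferase luminescence.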

[19] = Cell Viability - LYMP2-024 (AID 988);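 note: plate controls were DMSO only for no effect and 92 µM tetraoctylammonium bromide for full effect; nearly all actives have a fitted effect of over 60% in size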
How it was run: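 Cytotoxicity was taken as a decrease in ATP (CellTiter-Glo luminescence) after 24 hr compound exposure at 37 C of LYMP2-024 lymphoblastoid cells, 2500 cells/well. Concentration-response data were fitted to the Hill equation to give AC50.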

[20] = Cell Viability - N2a (AID 540); conditions: N2a mouse neuroblastoma cell viability; activity change, negative = cytotoxicity: at 92.2 µM (top of the series);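 note: plate controls were DMSO alone for no effect and tamoxifen control for full effect; nearly all actives have a fitted effect of over 45% in size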
How it was run: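 CellTiter-Glo ATP luminescence, read 20 min after reagent at room temperature, reported viability following 40 h compound treatment at 37 °C. N2a mouse neuroblastoma cells seeded 1500/well; Hill equation gave AC50.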

[N-]=[N+]=[N-]
inactive: outcome [1] | Potency [2] | outcome [3] | Potency [4] | outcome [5] | outcome [6] | Potency [7] | Potency [8] | Potency [9] | Potency [10] | Potency [11] | Potency [12] | Potency [13] | Potency [14] | activation [15] -1.87% | Potency [16]

C/C=C/C=O
inactive: outcome [17] | outcome [1] | Potency [2] | outcome [3] | outcome [18] | Potency [4] | outcome [6] | Potency [7] | Potency [8] | Potency [9] | Potency [10] | Potency [11] | Potency [12] | Potency [13] | Potency [14] | Potency [19]

S=C1NCCN1
inactive: outcome [17] | outcome [1] | Potency [2] | Potency [4] | outcome [5] | outcome [6] | Potency [7] | Potency [8] | Potency [10] | Potency [11] | Potency [13] | Potency [14] | Potency [19] | activation [15] -4.05% and -5.02%

N#CCCC#N
inactive: Potency [20] | outcome [1] | Potency [2] | outcome [18] | Potency [4] | outcome [5] | outcome [6] | Potency [7] | Potency [8] | Potency [9] | Potency [11] | Potency [12] | Potency [13] | Potency [14] | Potency [19] | activation [15] -0.196%

c1ccc(NNc2ccccc2)cc1
inactive: Potency [20] | outcome [17] | outcome [1] | Potency [2] | outcome [3] | Potency [4] | outcome [6] | Potency [10] | Potency [11] | Potency [12] | Potency [13] | Potency [14] | Potency [19] | activation [15] -0.259% and 0.698% | Potency [16]

C=CC(=O)OCC(CC)CCCC (centres undefined)
inactive: outcome [17] | outcome [1] | outcome [18] | outcome [5] | outcome [6] | Potency [8] | Potency [10] | Potency [11] | Potency [13] | Potency [19] | activation [15] 0.81% and 5.58% | Potency [16]

CCOP(=S)(OCC)Oc1nc(Cl)c(Cl)cc1Cl
inactive: Potency [20] | outcome [17] | outcome [1] | Potency [2] | Potency [4] | outcome [5] | Potency [8] | Potency [10] | Potency [11] | Potency [12] | Potency [13] | Potency [19] | activation [15] 2.38% [middle of 4 runs]

Oc1cc(Cl)cc(Cl)c1
inactive: outcome [17] | outcome [1] | Potency [2] | outcome [3] | outcome [18] | Potency [4] | outcome [6] | Potency [7] | Potency [8] | Potency [9] | Potency [10] | Potency [11] | Potency [12] | Potency [13] | Potency [14] | Potency [19] | activation [15] 1.86%
active: Potency [16] 42.2 µM

O=[N+]([O-])CCO
inactive: Potency [20] | outcome [17] | outcome [1] | Potency [2] | outcome [5] | outcome [6] | Potency [7] | Potency [8] | Potency [9] | Potency [10] | Potency [11] | Potency [14] | Potency [19]

C=COC(C)=O
inactive: Potency [20] | outcome [17] | outcome [1] | Potency [2] | outcome [3] | outcome [18] | Potency [4] | outcome [6] | Potency [7] | Potency [8] | Potency [9] | Potency [13] | Potency [19] | Potency [16]

O=C(Cc1ccccc1)OCc1ccccc1
inactive: Potency [20] | outcome [17] | outcome [1] | outcome [18] | Potency [4] | outcome [5] | outcome [6] | Potency [7] | Potency [9] | Potency [10] | Potency [11] | Potency [12] | Potency [13] | Potency [14] | Potency [19] | Potency [16]

CN(C)C(=O)Nc1ccc(Cl)cc1
inactive: Potency [20] | outcome [17] | outcome [1] | outcome [3] | Potency [4] | outcome [5] | outcome [6] | Potency [7] | Potency [8] | Potency [9] | Potency [10] | Potency [12] | Potency [13] | Potency [14] | Potency [19] | activation [15] -1.85% and -2.71% | Potency [16]

CC[N+](=O)[O-]
inactive: Potency [20] | outcome [17] | outcome [1] | Potency [2] | outcome [3] | outcome [18] | Potency [4] | outcome [5] | outcome [6] | Potency [7] | Potency [8] | Potency [10] | Potency [11] | Potency [12] | Potency [13] | Potency [14] | Potency [19] | activation [15] -3.29% | Potency [16]
